From PubChem BioAssay AID624331 (National Center for Advancing Translational Sciences (NCATS), 2012)
Results filed as inconclusive are left out. Where a call stands in place of a potency, no number is given. Active and inactive are the calls of the source. The call rests on the fitted dose curve; in most records, active means well fitted activation curve with a large enough effect; inconclusive means small, poorly fitted or top-dose-only effect; inactive means no such curve, though single readings can be large or run the other way.

Experiment: qHTS assay for re-activators of p53 using a Luc reporter: Hit Validation with no p53 Expressed
Summary of the method: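 Counter-screen of primary hits in a cell line not transfected with p53, in Opti-MEM with 10% FBS; compounds at several concentrations (10 mM stock, 1:5; top 46.1 µM in well), 24 h at 37 deg C, 5% CO2. Luminescence read after 10 min with Amplite reagent.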

Structure (SMILES) | Potency
O=C(c1ccc(N2CCN(S(=O)(=O)c3ccccc3)CC2)c([N+](=O)[O-])c1)N1CCOCC1 | inactive
CC(C)/C=C1\CC/C(=C\c2ccc(N(C)C)cc2)C1=O | inactive
Cc1cc(C)cc(NC(=O)c2sc3nc(C)cc(C)c3c2N)c1 | inactive
Cc1ccc(NC(=O)/C=C/c2ccc([N+](=O)[O-])s2)c(C)c1 | inactive
Cc1cc(NC(c2cccnc2)c2ccc3cccnc3c2O)no1 (centres undefined) | inactive
COc1cc(C(=S)N2CCOCC2)ccc1OC(=O)c1ccccc1C | inactive
CCOC(=O)C1CCN(S(=O)(=O)Cc2ccccc2)C1=O (centres undefined) | inactive
O=C(/C(=C\c1ccccc1)c1nc2ccccc2[nH]1)c1ccc(Cl)cc1 | inactive
NS(=O)(=O)c1ccc(CCNCc2cccnc2)cc1 | inactive
CCOC(=O)CC(=O)Nc1ccc(C(=O)OCC)cc1 | inactive
Cc1ccc(C)n1-c1cccc(NC(=O)c2ccccc2)c1 | inactive
Cc1ccc(-c2cc3nc(C)cc(NCc4ccco4)n3n2)cc1 | inactive
Cc1cccc2nc(CSC(=N)N)c(Br)n12 | inactive
O=C(/C=C/c1ccco1)NC(=S)Nc1cc(-c2nc3ccccc3s2)ccc1Cl | inactive
COCCSc1ccccc1C(=O)Nc1cc(C)ccn1 | inactive
O=C(Nc1ccc(COc2ccccc2)cc1)c1cccc([N+](=O)[O-])c1 | inactive
ON=C1c2cc(OCCN3CCCCC3)ccc2-c2ccc(OCCN3CCCCC3)cc21 | inactive
Cc1cccc(NC(=S)NC(=O)C2CC2)c1 | inactive
Clc1ccc(OCc2nc(-c3ccncc3)no2)c(Cl)c1 | inactive
c1ccc2nc(-c3ccc(N4CCOCC4)cc3)ccc2c1 | inactive

Structure (SMILES) | Potency
C/C(=N\NC(=O)c1cc(C)nc2ccccc12)c1ccccn1 | inactive
Cc1ccc2c(c1)C(N1CCCC1=O)CC(c1ccco1)N2 (centres undefined) | inactive
Cc1cc(C)c2nc(NNC(=O)c3ccc(S(=O)(=O)N4CCc5ccccc5C4)cc3)sc2c1 | inactive
CCCCNC(=S)N(Cc1c(C)noc1C)c1ccccc1 | inactive
O=C(/C=C/c1ccco1)Nc1ccccn1 | inactive
CC(C)(C)c1ccc(NC(=O)COC(=O)c2ccc(NS(=O)(=O)c3ccc(F)c(F)c3)cc2)cc1 | inactive
O=C(COC(=O)c1cc2ccccc2oc1=O)Nc1cccc(S(=O)(=O)N2CCCCCC2)c1 | inactive
N#C/C(=C/c1cccnc1)c1ccccc1 | inactive
Cc1ccccc1CSc1ncc(C#N)c(N)n1 | inactive
O=C(NC12CC3CC(CC(C3)C1)C2)c1ccc(-c2cccc(Cl)c2)o1 | inactive
N/C(=N\c1nc2ccccc2o1)NC(=O)c1ccc(F)cc1 | inactive
O=C(NNC(=O)c1cccnc1SCc1cccc([N+](=O)[O-])c1)c1ccccn1 | inactive
Cc1cc(C)nc(SCC(=O)OCC(=O)Nc2nc3ccccc3s2)n1 | inactive
Cc1cc(C(=O)COC(=O)c2cccc(O)c2)c(C)n1C1CC1 | inactive
O=c1oc2ccccc2nc1/C=C(O)/C=C/c1ccc(F)cc1 | inactive
Cc1ccc(C(=O)NC(=C(Cl)Cl)S(=O)(=O)c2ccccc2)cc1 | inactive
CCCCC(=O)N1CCCC(C)C1 (centres undefined) | inactive
CC1CC1C(=O)Nc1nc2ccc(S(C)(=O)=O)cc2s1 (centres undefined) | inactive
CCc1ccc2[nH]c(=O)c(CN(CCN(CC)CC)C(=O)NC3CCCCC3)cc2c1 | inactive
